Sampled rows, rich in hits. Any-hit rate of the full collection: about 21%.
Pf growth 96h = P. falciparum growth inhibition at 96 hour, primary screen for plastid delayed-death inhibitors. P. falciparum luciferase reporter growth, 96 h. Potency, µM (top dose mostly 28.7 µM), inactives show at the top dose activity change, negative = inhibition, most hits filed as inhibitors. 6.9% of 320,000 active; active = well fitted inhibition curve with a large enough effect; inconclusive = small, poorly fitted or top-dose-only effect, or another doubt; inactive = no such curve, though single readings can be large or run the other way; also: potency is read from the fitted curve at half-maximal effect; % is scaled to controls: 0 for no effect and ±100 for the full control effect
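P. falciparum expressing integrated firefly luciferase, in erythrocytes at 2% hematocrit, 0.05% parasitemia, incubated with compounds 96 h at 37 C, 5% CO2. Growth inhibition read as loss of luminescence; two-generation exposure targets delayed-death apicoplast inhibitors.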
NS1 inh = influenza NS1 inhibition; Potency, µM (series often up to 46.1 µM), for the others: top-dose activity, positive = more growth; 0.4% of 270,000 active; AID 2326; also: potency is read from the fitted curve at half-maximal effect; actives are rising curves; nearly all actives have a fitted effect of over 50% in size
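Recovery from NS1-induced slow growth read by OD600 in budding yeast switched to galactose assay medium (pH 6.0, -URA) at 1:100 dilution. Compound 23 nl per well; the matching strain lacking NS1 serves as control.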
Shiga inhibitor = Shiga toxin inhibition; Vero cells, Shiga toxin protein synthesis inhibition reporter; inhibition, % at 38.7 µM; 9.2% of 290,000 active; in the data active = inhibition mostly above about 28%, no sharp cut-off; inactive = mostly below about 43%; also: 0% is about no effect
SARS PLP yeast = blocks SARS-CoV papain-like protease in a yeast assay. S. cerevisiae expressing SARS-CoV PLpro, growth rescue. Potency, µM (doses to about 32.9 µM), for the others: at the highest dose activity, positive = growth rescue, most hits filed as activators. 0.19% of 330,000 active; also: potency is read from the fitted curve at half-maximal effect; 0% is about no effect; nearly all actives have a fitted effect of over 55% in size
Pf growth 48h = P. falciparum growth inhibition at 48 hours (one generation). P. falciparum luciferase growth in erythrocytes, 48 h. Potency, µM (highest dose often 28.7 µM), for inactives: at the highest dose activity change, negative = inhibition, hits mostly inhibitors. 5.9% of 310,000 active; active = well fitted inhibition curve with a large enough effect; inconclusive = small, poorly fitted or top-dose-only effect, or another doubt; inactive = no such curve, though single readings can be large or run the other way; also: potency is read from the fitted curve at half-maximal effect; % is scaled to controls: 0 for no effect and ±100 for the full control effect
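Luciferase-expressing P. falciparum in infected erythrocytes (2% hematocrit, 0.1% parasitemia final) in RPMI 1640/0.5% Albumax were exposed to compound for 48 hours at 37 C, 5% CO2; growth read as luminescence.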
Cycloheximide cs = counter-screen for Shiga toxin inhibitors: cycloheximide protein synthesis inhibition; 12% of 300,000 active; AID 2314; max response, %; cell reporter, cycloheximide protein synthesis inhibition counterscreen; in the data active = max response mostly above about 13%, no sharp cut-off; inactive = mostly below about 14%; also: read at 38.3 µM for the half of the compounds with a filed dose; 0% is about no effect
* hit, by the source's call; ? = inconclusive; · = no result given. Unless noted, calls follow the shape of the full dose curve.

SMILES	Pf growth 96h	NS1 inh	Shiga inhibitor	SARS PLP yeast	Pf growth 48h	Cycloheximide cs
CCOC(=O)C1(CCCc2ccccc2)CCN(S(=O)(=O)N(C)C)CC1	6%	-18%	-5	-11%	?	1
CCCC(=O)NCc1ccc2c(c1)cc(C)n2C	244%	?	-15	-12%	-23%	-6
Cc1ccc(C(C)NC(=S)NC2CCCCC2)cc1C (stereo unspecified)	10µM*	-83%	8	-5%	10µM*	-3
O=C(COc1ccccc1)NCCSc1ccccc1	?	-13%	40	0%	65%	14*
CCOC(=O)/C(=N\Nc1cc(Cl)ccc1Cl)N1CCOCC1	72%	·	17	-2%	25%	-5
COC(=O)c1cc(C(=O)Nc2ccc(S(=O)(=O)NC(C)(C)C)cc2)cc([N+](=O)[O-])c1	2.6µM*	29%	8	0%	?	-1
O=C(N/N=C/c1c[nH]c2ccc(Br)cc12)C1CC1	22%	-5%	8	0%	3%	1
S=C(Nc1ccc(Cl)cc1Cl)N1CCOCC1	-22%	16%	-11	3%	1%	-1
COc1cc(OC)cc(C(=O)NC(=S)N2CCCCC2c2cccnc2)c1 (stereo unspecified)	?	14%	6	4%	0%	-2
COc1ccc(CCn2c(=N)c(C(=O)NCc3ccco3)cc3c(=O)n4ccccc4nc32)cc1	?	18%	-20	-6%	2.9µM*	-4
O=c1oc2cc(Cl)ccc2n1CSc1nc2ccccc2s1	?	-3%	58*	-11%	·	31*
O=C(O)C1CC=CCC1C(=O)NCCc1cccc(Cl)c1 (stereo unspecified)	-63%	13%	27	20%	·	-2
CCOC(=O)C1=C(C)NC(C)=C(C(=O)OCC)C1c1sccc1C	49%	-68%	-8	3%	5.2µM*	-3
CC(=O)Nc1ccc(OC/C=C(\C)Cl)cc1	-16%	-21%	31	-2%	0%	17*
O=[N+]([O-])c1cccnc1Sc1n[nH]c(-c2ccc(Cl)cc2)n1	62%	-1%	55*	0%	60%	37*
COc1ccc(NC(=O)COC(=O)c2c3c(nc4ccccc24)CCCC3)cc1Cl	·	-49%	20	-18%	12µM*	11
CN(c1ccc(OCC(=O)NCc2cccnc2)cc1)S(=O)(=O)c1ccc(Cl)cc1	-3%	8%	-14	4%	-40%	-1
CN(Cc1cccc(F)c1)C(=O)c1ccc(S(=O)(=O)N2CCOCC2)cc1	55%	·	·	1%	?	·
CCOc1nc(-c2ccccc2)ccc1-c1noc(-c2ccco2)n1	16%	-2%	-1	-2%	?	-1
CCOC(=O)c1c(C)[n+](-c2ccc(C)cc2)c(CC)c2cc(OC)c(OC)cc12	0.74µM*	4%	-5	0%	0.83µM*	-8
CSc1ncccc1C(=O)OC(C)C(=O)Nc1cccc(S(=O)(=O)N2CCOCC2)c1 (stereo unspecified)	·	·	·	-8%	·	·
O=C(NCc1cc(C(F)(F)F)ccc1F)C1CCC(=O)N(C2CCCCCC2)C1 (stereo unspecified)	?	-10%	-8	-2%	-5%	2
O=C1COc2ccc(C(=O)COC(=O)Cc3c(F)cccc3Cl)cc2N1	-4%	·	·	1%	-14%	·
Cc1cc(C)n(-c2nnc(C)n2/N=C/c2ccccc2OCc2ccccc2Cl)n1	-23%	-55%	-4	-18%	?	-1
N#CC1=C(Nc2ccccc2)SC=C(c2ccc(Cl)c(Cl)c2)N=C1N1CCOCC1	?	10%	-4	1%	13µM*	7
SMILES	Pf growth 96h	NS1 inh	Shiga inhibitor	SARS PLP yeast	Pf growth 48h	Cycloheximide cs
Cc1ccc(-n2cc(CN3CCN(c4ccccn4)CC3)c(-c3ccc(F)cc3)n2)cc1	-12%	2%	33	-4%	9.3µM*	4
CCOn1c(=O)c(-c2cccs2)[n+]([O-])c2ccccc21	-36%	-9%	-4	-3%	·	15
CC(C)(C)NC(=O)Cn1nnc(-c2ccc(OCc3c(F)cccc3Cl)cc2)n1	?	5%	33	5%	?	13*
COc1ccc(/C=C\C(=O)Oc2cccc(/C=N/NC(=O)Cc3ccc(OC)c(OC)c3)c2)cc1	?	3%	46*	-11%	?	65*
COc1cc(C(=O)Oc2ccccc2/C=N/NC(=O)c2ccc(Cl)cc2)cc(OC)c1OC	6%	-1%	55*	4%	13µM*	15*
COc1cccc(CNC(=O)COC(=O)CCCNC(=O)c2ccc(Cl)cc2)c1	14%	·	·	0%	10%	·
